Experimental findings from PubChem BioAssay are described below.

Assay [1] relates to Plasmodium falciparum Sir2 (PF13_0152, Sir2A). The assay is described as follows: pfSir2 binders on small-molecule microarrays, primary screen, biochemical, small-molecule microarray, 635 nm fluorescence (AID 1098).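 Note: score merges spot fluorescence intensity with its signal-to-noise ratio.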 As to conditions: small-molecule microarray binding, fluorescence 635 nm; higher = more signal.
A short description of assay [2]: small-molecule microarray binders of probe aDKK1, primary screen, biochemical, biotinylated probe, 635/667 nm fluorescence (AID 1099).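 Note: score merges 667nm spot fluorescence with signal to noise across triplicate slides; reference of the scale not given here.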 The conditions noted are these: higher = more signal.
Assay [3] is described as follows: small-molecule microarray binders of probe aCHRDL2, primary screen, biochemical, biotinylated probe, 635/667 nm fluorescence (AID 1100). The conditions noted are these: higher = more signal.
The nature of assay [4]: splicing luciferase reporter signal modulators, primary screen, spliceosome inhibition project, cell-based, HEK293, splice +/- reporter (AID 1101).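 Note: HEK293 cells carrying a splicing-competent luciferase reporter gene; test concentration not given here.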 The conditions noted are these: luminescence, 24 h, higher = more signal, called active from +8 up or from −8 down.
In assay [5] the target is Fibroblast growth factor 10 (Homo sapiens) (UniProt O15520). The assay is described as follows: FGF10 binders on small-molecule microarrays, primary screen, biochemical, small-molecule microarray, 635 nm fluorescence (AID 1102). The conditions noted are these: FGF10 binding, fluorescence 635 nm, higher = more signal.
The test system of assay [6] is glycogen synthase kinase-3 (GSK3A per assay name; protocol says GSK3B). Nature of the assay: GSK3 binders on small-molecule microarrays, primary screen, biochemical, small-molecule microarray, 635 nm fluorescence, GSK3A (AID 1103). Note: the record names both GSK3A and GSK3B. The conditions noted are these: small-molecule microarray binding, fluorescence 635 nm; higher = more signal.
Assay [7] addresses Epidermal growth factor receptor (Homo sapiens) (UniProt P00533). Nature of the assay: EGFR binders on small-molecule microarrays, primary screen, biochemical, small-molecule microarray, 635 nm fluorescence (AID 1104).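 Note: score merges 667 nm emission intensity with spot signal to noise over triplicate slides.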 The conditions noted are these: EGFR binding, higher = more signal.
For assay [8], the target named is Follistatin-related protein 3 (Homo sapiens) (UniProt O95633). Nature of the assay: FSTL3 binders on small-molecule microarrays, primary screen, biochemical, small-molecule microarray, 635 nm fluorescence (AID 1105).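 Note: score merges emission near 667 nm and signal to noise per printed spot across three slides.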 As to conditions: FSTL3 binding, higher = more signal.
The target in assay [9] is Dickkopf-related protein 1 (Homo sapiens) (UniProt O94907). The assay is described as follows: DKK1 binders on small-molecule microarrays, primary screen, biochemical, small-molecule microarray, 635 nm fluorescence scan (AID 1106).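 Note: score merges emission near 667 nm with signal to noise over three replicate slides.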 The conditions noted are these: DKK1 binding, higher = more signal.
Assay [10] deals with Inhibin beta A chain (activin A). The assay is described as follows: INHBA (activin A) binders on microarrays, primary screen, biochemical, small-molecule microarray, 635 nm fluorescence scan (AID 1107).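 Note: mouse activin A protein probed at 4.33 µg/mL on printed slides; score merges bound-protein fluorescence near 667 nm with spot signal-to-noise.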 As to conditions: small-molecule microarray binding, higher = more signal.

Calls of active or inactive are those of the source.

Chain of Follistatin-related protein 3 (Homo sapiens) (O95633 whole entry, looked up): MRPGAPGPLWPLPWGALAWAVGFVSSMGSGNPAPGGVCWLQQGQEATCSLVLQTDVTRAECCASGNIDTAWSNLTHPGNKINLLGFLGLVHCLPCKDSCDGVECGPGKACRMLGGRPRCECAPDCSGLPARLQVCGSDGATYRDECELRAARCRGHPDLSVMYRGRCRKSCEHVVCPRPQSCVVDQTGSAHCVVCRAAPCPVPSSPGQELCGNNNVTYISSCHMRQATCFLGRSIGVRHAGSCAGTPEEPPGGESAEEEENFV
Chain of Epidermal growth factor receptor (Homo sapiens) (P00533 whole entry, looked up): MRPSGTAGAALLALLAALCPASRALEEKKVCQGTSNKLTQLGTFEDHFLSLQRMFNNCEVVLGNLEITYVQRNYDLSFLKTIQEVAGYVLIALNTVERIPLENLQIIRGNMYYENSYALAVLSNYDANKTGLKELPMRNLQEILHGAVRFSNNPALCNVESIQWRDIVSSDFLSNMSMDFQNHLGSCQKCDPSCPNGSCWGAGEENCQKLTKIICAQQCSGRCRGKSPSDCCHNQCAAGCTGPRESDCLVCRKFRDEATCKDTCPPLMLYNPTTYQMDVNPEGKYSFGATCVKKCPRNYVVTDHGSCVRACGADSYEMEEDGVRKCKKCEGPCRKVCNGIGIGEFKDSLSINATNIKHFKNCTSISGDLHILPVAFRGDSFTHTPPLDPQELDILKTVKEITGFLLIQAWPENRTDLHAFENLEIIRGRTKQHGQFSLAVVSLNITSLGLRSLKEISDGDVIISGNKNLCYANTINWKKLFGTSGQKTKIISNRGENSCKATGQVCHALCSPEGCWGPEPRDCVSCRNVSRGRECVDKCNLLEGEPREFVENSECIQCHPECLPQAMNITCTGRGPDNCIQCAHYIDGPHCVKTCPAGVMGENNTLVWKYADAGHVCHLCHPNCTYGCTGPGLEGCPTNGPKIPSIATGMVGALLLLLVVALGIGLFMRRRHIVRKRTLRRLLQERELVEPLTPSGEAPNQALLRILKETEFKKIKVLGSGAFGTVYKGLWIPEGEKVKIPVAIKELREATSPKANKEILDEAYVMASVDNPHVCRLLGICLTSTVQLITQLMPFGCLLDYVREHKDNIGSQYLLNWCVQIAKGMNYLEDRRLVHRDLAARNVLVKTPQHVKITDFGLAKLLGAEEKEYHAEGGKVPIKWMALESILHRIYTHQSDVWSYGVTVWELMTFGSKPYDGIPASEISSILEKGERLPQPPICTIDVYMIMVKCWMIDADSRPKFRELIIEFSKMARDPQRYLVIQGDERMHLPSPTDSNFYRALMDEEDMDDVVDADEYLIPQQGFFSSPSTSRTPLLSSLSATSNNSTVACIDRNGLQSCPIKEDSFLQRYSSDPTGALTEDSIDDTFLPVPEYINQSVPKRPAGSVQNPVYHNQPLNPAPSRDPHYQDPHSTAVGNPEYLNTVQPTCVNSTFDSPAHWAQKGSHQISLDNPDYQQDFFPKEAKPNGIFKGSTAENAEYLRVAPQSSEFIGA
Chain of Fibroblast growth factor 10 (Homo sapiens) (O15520 whole entry, looked up): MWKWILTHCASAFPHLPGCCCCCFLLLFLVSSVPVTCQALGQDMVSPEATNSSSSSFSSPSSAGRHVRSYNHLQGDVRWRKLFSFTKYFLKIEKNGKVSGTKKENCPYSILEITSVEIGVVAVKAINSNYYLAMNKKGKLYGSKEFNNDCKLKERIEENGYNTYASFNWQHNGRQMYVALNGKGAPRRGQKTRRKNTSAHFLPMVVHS
Chain of Dickkopf-related protein 1 (Homo sapiens) (O94907 whole entry, looked up): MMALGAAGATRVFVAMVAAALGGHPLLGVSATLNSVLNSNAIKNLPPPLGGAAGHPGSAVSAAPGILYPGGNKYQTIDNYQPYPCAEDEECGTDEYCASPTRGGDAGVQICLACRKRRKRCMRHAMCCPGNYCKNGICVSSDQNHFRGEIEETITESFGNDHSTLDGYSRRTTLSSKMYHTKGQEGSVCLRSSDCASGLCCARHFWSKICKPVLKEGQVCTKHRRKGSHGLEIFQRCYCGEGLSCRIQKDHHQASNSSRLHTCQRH

For the compound `CC(C)(C)N1CC=CC23O[C@@H]4C=CCOC(=O)[C@@H]4[C@H]2C(=O)N(CCO)[C@@H]3C1=O` (stereo not given in full), the composite z-score is 1.75 in [1]; -0.243 in [2]; 0.375 in assay [3]; -1.05 in [5]; -1.14 in assay [6]; -0.687 in [7]. Moreover, the composite z-score in assay [8] was -0.955; in assay [9] it was -1.44; in assay [10], -0.545. For the same compound, the z-score in assay [4] is -0.273 (inactive).

Regarding `C=CCC(OC(C)=O)[C@@H]1[C@@H](N(Cc2cccc3ccccc23)C(=O)Cc2ccc(OC)cc2)c2cc(OCCCO)ccc2N1C(=O)c1ccc2ccccc2c1` (stereo not given in full), the composite z-score in [1] was 0.0596; in assay [2] it was 0.0644; in [3] it was 0.256; in [5], 0.045; in [6], -0.344; in assay [7] it was 0.0359. Also, the composite z-score stood at 0.627 in assay [8], 0.234 in [9] and 1.35 in assay [10]. For the same compound, the z-score in assay [4] was -1.68 (inactive).

Consider `CC(C)NC(=O)[C@@]1(C)c2ccccc2C(=O)N(Cc2ccccc2)[C@H]1c1ccc(CO)cc1`, for which the composite z-score was 1.7 in assay [1]; -0.152 in assay [2]; 0.424 in assay [3]; -1.2 in assay [5]; -0.0543 in assay [6]; -0.921 in [7]. For the same compound, the composite z-score is -0.394 in [8], -0.0744 in assay [9] and -1.14 in assay [10]. In assay [4], the z-score is -0.44 (inactive).

As to `CC1CC/C=C\[C@H]2OC34C=CCN(Cn5nnc6ccccc65)C(=O)[C@H]3N(CCCCCCO)C(=O)[C@@H]4C2C(=O)O1` (stereo not given in full), the composite z-score in [1] is 0.765; in assay [2], -0.252; in [3], 0.794; in assay [5], -0.835; in assay [6], -0.759; in [7] it was -0.951. For the same compound, the results for the composite z-score in assay [8], in assay [9] and in assay [10] were -1.23, -1.36 and -0.306, respectively. In addition, in [4], the z-score was 0.468 (inactive).

Consider `Cc1ccc(C(C)CC(O)C2C=CC3C(=O)N(C)C(=O)C3N2Nc2ccccc2)o1` (stereo not given), for which the composite z-score in assay [1] was 0.84; in assay [2] it was 0.169; in assay [3] it was 0.778; in assay [5] it was 1.19; in assay [6] it was 1.25; in [7] it was 1. Moreover, the composite z-score in assay [8] stood at 1.39; in assay [9], 0.593; in assay [10], 0.989. For the same compound, in [4], the z-score was 1.27 (inactive).

As to `[N-]=[N+]=NCc1ccccc1[C@@H]1OC(c2ccc(OCCCO)cc2)=N[C@]1(Cc1ccccc1N=[N+]=[N-])C(=O)NCC(O)CO` (stereo not given in full), the composite z-score in [1] came to 1.29; in [2] it was 1.28; in assay [3] it was 0.98; in assay [5] it was 0.846; in assay [6], 0.898; in assay [7] it was 0.0004. The composite z-score came out at 0.418 in assay [8], 0.0477 in [9] and 1.22 in assay [10]. In assay [4], the z-score is 1.25 (inactive).

For `CN1C(=O)C2C(C1=O)C1C=C(CCCO)C2C(C2CC2)N1Cc1cccc(OC(F)(F)F)c1` (stereo not given), the composite z-score was 1.79 in assay [1]; -0.656 in assay [2]; 0.512 in assay [3]; -0.268 in assay [5]; 0.393 in assay [6]; -0.783 in assay [7]. Further, the figures for the composite z-score in assay [8], in assay [9] and in assay [10] were 0.0703, -0.521 and 0.722, respectively. Further, the z-score in [4] was -0.511 (inactive).

Take `O=C1C2C=CC(C(O)c3c(F)cccc3Cl)N(Nc3ccc([N+](=O)[O-])cc3)C2C(=O)N1c1ccccc1` (stereo not given): the composite z-score in assay [1] was 0.77; in [2] it was -0.124; in [3] it was -0.0918; in assay [5], 1.2; in [6], 1.27; in assay [7], 0.518. Further, the composite z-score in [8] was found to be 1.45; in [9], 0.875; in assay [10], 0.191. In assay [4], the z-score is -0.108 (inactive).

Consider `CC(C)[Si](C#CCCc1ccccc1)(O[C@H](c1ccccc1)c1cn(Cc2ccccc2)nn1)C(C)C`, for which the composite z-score in assay [1] is 0.431; in assay [2], -0.069; in [3], -0.496; in [5] it was 0.559; in assay [6] it was 1.28; in assay [7], 0.618. Besides, the composite z-score was determined as 0.773 in assay [8], 0.611 in assay [9] and 0.152 in [10]. Moreover, the z-score in [4] is 0.105 (inactive).

On to `CCCC[C@H]1C[C@@H]1[C@@H]1N(C(C)=O)[C@H](c2cccc(OC)c2)CC12CC2`, for which the composite z-score is -0.497 in assay [1]; 0.692 in assay [2]; 0.878 in [3]; 0.0847 in assay [5]; 0.114 in assay [6]; -0.0128 in [7]. Besides, the composite z-score in [8] was 0; in assay [9], -0.556; in assay [10], 0.596. Besides, the z-score in [4] was -1.86 (inactive).

With `COC(=O)[C@@]1(Cc2ccccc2)[C@H]2c3cc(C(=O)N(C)C)n(CCO)c3C[C@H]2CN1C(=O)c1ccccc1`, the composite z-score in assay [1] is 0.621; in assay [2] it was 1.25; in assay [3] it was 1.21; in assay [5], 0.909; in [6] it was 0.594; in assay [7], -0.745. Further, the composite z-score in [8] is -0.181; in assay [9], -0.994; in assay [10], -0.206. In addition, in assay [4], the z-score was 0.395 (inactive).

Turning to `CCCNC(=O)[C@@]1(Sc2ccc(C)cc2)CC(=O)N(Cc2ccccc2Cl)[C@@H]1c1ccc(CO)cc1I`, the composite z-score in assay [1] is 0.958; in assay [2], 0.147; in assay [3], 0.864; in assay [5], -0.87; in assay [6] it was -0.51; in [7] it was -1.49. Further, the composite z-score was -1.14 in [8], -1.54 in assay [9] and 0.472 in assay [10]. The z-score in [4] is -0.766 (inactive).

Consider `COc1cc(CO)cc(I)c1O[C@H]1C=C(C(=O)NCCO)C[C@@H]2O[C@H]12`, for which the composite z-score in [1] stood at 0.6; in [2], 0.298; in [3] it was 0.0558; in [5] it was 1.77; in assay [6] it was 1.33; in assay [7], 0.989. In addition, the figures for the composite z-score in [8], in assay [9] and in [10] were 1.45, 1.34 and 0.643, respectively. Further, in [4], the z-score is 1 (inactive).

On to `CCCCC(=C=CC[C@H](O)c1ccc(CO)o1)CCO`, for which the composite z-score was 1.17 in assay [1]; -0.0027 in [2]; -0.485 in [3]; 0.738 in assay [5]; 0.514 in [6]; -0.0244 in [7]. For the same compound, the composite z-score in assay [8] was 0.484; in assay [9], -0.0878; in [10], 0.839. For the same compound, the z-score in assay [4] was 0.263 (inactive).

For the compound `[N-]=[N+]=Nc1ccccc1[C@@H]1OC(c2ccc(OCCCO)cc2)=N[C@]1(Cc1ccccc1)C(=O)NCCN1CCOCC1`, the composite z-score was 0.669 in [1]; 0.652 in assay [2]; 0.825 in assay [3]; 1.1 in assay [5]; 0.774 in assay [6]; -0.04 in [7]. Also, the values for the composite z-score in assay [8], in assay [9] and in assay [10] were 0.952, -0.326 and 0.33, respectively. For the same compound, the z-score in assay [4] is -0.299 (inactive).

As to `COC(=O)[C@@]1(Cc2ccccc2)[C@H]2c3cc(C(=O)N(C)C)n(CCSC(=N)N)c3C[C@H]2CN1C(=O)c1ccccc1`, the composite z-score is 1.16 in assay [1]; 0.743 in assay [2]; 1 in [3]; -0.315 in [5]; -0.102 in assay [6]; -0.649 in [7]. The composite z-score in assay [8] was -0.406; in assay [9], -1.49; in assay [10] it was 1.01. Moreover, in [4], the z-score was 0.61 (inactive).
